Molecules are shown by their SMILES. Active and inactive are the calls of the source. Calls come from the whole dose curve; as a rule, active = well fitted inhibition curve with a large enough effect in the repeat runs (not every such curve was filed as active); inconclusive = weak or mixed curves; inactive = flat fitted curve, though single readings scatter.

Sequence of Thyrotropin-releasing hormone receptor (Homo sapiens) (P34981 whole entry, looked up): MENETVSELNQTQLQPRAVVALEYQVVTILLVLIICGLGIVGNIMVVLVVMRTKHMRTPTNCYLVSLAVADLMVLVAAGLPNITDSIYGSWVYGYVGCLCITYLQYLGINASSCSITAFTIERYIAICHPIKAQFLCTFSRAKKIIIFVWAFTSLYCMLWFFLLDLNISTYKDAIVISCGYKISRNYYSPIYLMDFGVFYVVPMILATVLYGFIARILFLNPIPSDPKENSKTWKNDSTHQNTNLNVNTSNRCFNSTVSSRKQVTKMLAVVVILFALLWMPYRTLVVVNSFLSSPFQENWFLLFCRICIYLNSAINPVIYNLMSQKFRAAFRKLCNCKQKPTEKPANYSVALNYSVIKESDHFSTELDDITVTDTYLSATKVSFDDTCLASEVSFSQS

This assay addresses Thyrotropin-releasing hormone receptor (Homo sapiens) (UniProt P34981). Briefly: qHTS assay to identify small molecule antagonists of the thyrotropin-releasing hormone receptor (TRHR) signaling pathway (AID 1346877). As to conditions: TRHR-HEK293, TRH-induced calcium fluorescence, antagonist mode; series mostly up to 51.3 µM. From the text: National Center for Advancing Translational Sciences [NCATS]
NIH Chemical Genomics Center [NCGC]
U.S. Environmental Protection Agency [EPA]
National Institutes of Environmental Health Sciences [NIEHS]
National Toxicology Program [NTP]
U.S. Food and Drug Administration [FDA]
Thyrotropin-releasing hormone (TRH) receptor (TRHR) is a G-protein-coupled receptor which binds the tripeptide thyrotropin releasing hormone. TRHR is found in the brain and, when bound by TRH, acts (through phospholipase C) to increase intracellular inositol trisphosphate. It plays a crucial role in the anterior pituitary where it controls the synthesis and secretion of thyroid stimulating hormone and prolactin. The TRHR-Hek293 assay is a cell-based assay, and it has the potential to screen G protein-coupled receptors. A compound/drug can either activate (agonist) or suppress (antagonist) GPCRs that can be monitored by levels of intracellular calcium. In this assay, the Tox21 10K compound library was screened to identify potential TRHR antagonists.
Tox21 Assay Protocol Summary:
The TRHR-Hek293 cells were dispensed at 1500cells/4uL/well in 1536-well black-clear bottom plates using a Multidrop dispenser. After the assay plates were incubated at a 37 C/5% CO2 incubator for 18 hours, 4 uL of Dye-Loading Solution was added to each well. The plates were incubated at 37 C for 2 hours. For agonist mode, 23 nL of compounds dissolved in DMSO, positive controls or DMSO only was transferred to the assay plate by a pin tool. The fluorescence intensity in the plates was measured using FDSS 7000EX kinetic plate reader for 3 min at 1 sec intervals. For antagonist mode, 23 nL of compounds dissolved in DMSO, positive controls or DMSO only was transferred to the assay plate by a pin tool. After 5 min incubation at room temperature, 1 uL of TRH was added on the top of the cell/compound mixtures to achieve a final agonist concentration of 1 nM. The fluorescence intensity in the plates was measured using FDSS 7000EX kinetic plate reader for 3 min at 1 sec intervals. Each test compound was measured at 15 concentrations and in triplicates.
On the technique in general: In qHTS, concentration-response curves come from the screen itself.
Turning to `COc1ccc(C)cc1N`, the result was inactive.

`CC1(C)OC[C@@H]2O[C@@]3(C(=O)O)OC(C)(C)O[C@H]3[C@@H]2O1`: the result was inactive.

Regarding `O=C(O)CCCCCCCCC(=O)O`, the result was inactive.

Turning to `NCCCCCCN`, the outcome was inactive.

Regarding `CC(C)CC(=O)CC(C)CC(C)C` (stereo not given), the outcome was inactive.

`CCCCCCCCCCCCCCCCO`: the outcome was inactive.

As to `COc1cc(OC)c(C(=O)CCCN2CCCC2)c(OC)c1`, the result was inactive.

With `CNC(=O)Oc1ccc2c(c1)[C@]1(C)CCN(C)[C@@H]1N2C`, the outcome was inactive.

For `COc1ccccc1OCC(O)CO` (stereo not given), the result was inactive.

For `CN/C(=C\[N+](=O)[O-])NCCSCc1csc(CN(C)C)n1`, the result was inactive.

Regarding `COc1ccc(OC)cc1`, the outcome was inactive.

Turning to `c1ccc(Oc2ccccc2)cc1`, the outcome was inactive.

Turning to `COCCCN`, the outcome was inactive.

As to `N[C@H](Cc1c[nH]c2ccccc12)C(=O)O`, the outcome was inactive.

`OC1C(O)C(O)C(O)C(O)C1O` (stereo not given): the outcome was inactive.

For the compound `CC(C)OP(=O)(CP(=O)(OC(C)C)OC(C)C)OC(C)C`, the outcome was inactive.

With `CC(=O)OCc1ccccc1`, the outcome was inactive.

Regarding `CCCCCCO`, the result was inactive.

Turning to `CC(C)(C)c1cc(Cc2cc(C(C)(C)C)c(O)c(C(C)(C)C)c2)cc(C(C)(C)C)c1O`, the result was inactive.

For `Nc1nc(N)nc(-c2ccccc2)n1`, the result was inactive.

As for `OCc1cccc(Oc2ccccc2)c1`, the result was inactive.

On to `CN1C(=O)CC[C@H]1c1cccnc1`, for which the outcome was inactive.

Take `CCCCCCCC=O`: the result was inactive.

Take `CCCOC(=O)c1ccccc1`: the result was inactive.

In the case of `Clc1ccccn1`, the result was inactive.

On to `Cc1ccc(S(=O)(=O)N=C=O)cc1`, for which the outcome was inactive.

For the compound `CCOC(=O)c1ccc(N)cc1`, the result was inactive.

In the case of `COCCOC(=O)c1ccccc1C(=O)OCCOC`, the outcome was inactive.

Regarding `CC(C)CCCCCCCOC(=O)CCCCC(=O)OCCCCCCCC(C)C`, the outcome was inactive.

With `CCCCOC(=O)c1ccc(N)cc1`, the result was inactive.

On to `Cc1ccc2ncccc2c1`, for which the result was inactive.

For the compound `CCCCC(C=O)CC` (stereo not given), the outcome was inactive.

Turning to `CCCCCCCCCCCCCCCC(=O)OC(C)C`, the outcome was inactive.

Regarding `CCCCCCCCCCN`, the outcome was inactive.

For `O=S(=O)(O)c1ccccc1`, the outcome was inactive.

As for `O=C(O)c1ccc(S(=O)(=O)N(Cl)Cl)cc1`, the result was inactive.

For `Cc1ccc([N+](=O)[O-])cc1S(=O)(=O)O`, the result was inactive.

Consider `C=C(C)CNCC`, for which the outcome was inactive.

For the compound `CCNC(=S)NCC`, the result was inactive.

On to `COC(=O)CCCC(=O)OC`, for which the outcome was inactive.

The record behind these values is PubChem BioAssay (Tox21).
